The values that follow come from PubChem BioAssay (EPA / NIEHS).

SMILES strings stand for the structures. The source made the active and inactive calls. The calls were made as follows: active = hit-call score of the fitted dose curve at least 0.9, where 1 is the maximum; inactive = score below 0.9.

A short description of assay [1]: ATG_CRE_CIS: Attagene CIS-FACTORIAL HepG2 Assay for human cAMP Responsive Element (CRE) binding protein 3 (AID 2282926). Conditions: HepG2 CRE cis-reporter, Attagene multiplexed mRNA; actives raise or lower the signal. The essentials: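 Liver-derived HepG2, transfected with a CRE-containing reporter panel, exposed 24 h; transcript levels sized and quantified by capillary electrophoresis of labelled amplicons; signal changes either way referenced to vehicle.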

Assay [2] has as its target CCAAT/enhancer-binding protein beta (Homo sapiens) (UniProt P17676). Kind of assay: ATG_C_EBP_CIS: Attagene CIS-FACTORIAL HepG2 Assay for human CCAAT/Enhancer Binding Protein (C/EBP) beta (AID 2282927). Conditions: HepG2 Attagene cis-factorial transcription factor reporter; actives raise or lower the signal. The essentials: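 Changes in reporter mRNA, rather than exogenous chimeric receptor activity, reflect native C/EBP signalling in transfected HepG2 cells dosed for 24 h; transcripts are detected by RT-PCR and capillary electrophoresis.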

A short description of assay [3]: ATG_CMV_CIS: Attagene CIS-FACTORIAL HepG2 Assay for human CMV (Internal Marker) (AID 2282928).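 Also: endpoint acts as a background internal control marker rather than a target.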 Conditions: HepG2 CMV promoter reporter, transcription factor profiling; actives raise or lower the signal. The procedure, abridged: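 24 h chemical treatment, HepG2 with transient multi-reporter transfection; RNA → oligo(dT) RT → PCR → 6-FAM extension → HpaI digest → CE fluorescence. Bidirectional fit, DMSO negative control.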

Assay [4] is described as follows: ATG_DR4_LXR_CIS: Attagene CIS-FACTORIAL HepG2 Assay for human Liver X Receptor (LXR), DR4 submotif (AID 2282929). Conditions: HepG2 Attagene DR4 cis-reporter, mRNA transcription; actives raise or lower the signal. The essentials: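 Fluorescence intensity of labelled reporter cDNA fragments, separated by capillary electrophoresis, gives the signal. HepG2 cells bearing cis-regulated reporter constructs were treated 24 h; activity fitted bidirectionally relative to DMSO negative control.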

Assay [5] addresses Aryl hydrocarbon receptor (Homo sapiens) (UniProt P35869). Put plainly: ATG_Ahr_CIS: Attagene CIS-FACTORIAL HepG2 Assay for human Aryl Hydrocarbon Receptor (Ahr) (AID 2282930). Conditions: HepG2 AhR cis-factorial reporter transcription; actives raise or lower the signal. The procedure, abridged: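 HepG2, transient MRTU (cis) transfection, 24 h exposure. RNA → cDNA → PCR → 6-FAM primer extension → HpaI 2 h 37 C → CE. Fit: bidirectional, DMSO baseline.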

A short description of assay [6]: ATG_AP_1_CIS: Attagene CIS-FACTORIAL HepG2 Assay for human Activator Protein 1 (AP-1) (AID 2282931). Particulars: HepG2 Attagene cis-factorial AP-1 reporter mRNA; actives raise or lower the signal. The procedure, abridged: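 Multiplexed HepG2 reporter assay, 24 h dosing. mRNA induction detected by RT-PCR plus capillary electrophoresis. Activity fitted in both directions against DMSO.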

A short description of assay [7]: ATG_AP_2_CIS: Attagene CIS-FACTORIAL HepG2 Assay for human Activator Protein 2 (AP-2) (AID 2282932). Conditions: HepG2 AP-2 cis-reporter, Attagene transcription factor profiling; actives raise or lower the signal. The essentials:
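Transiently transfected HepG2 cells are exposed to chemical for 24 h. Reporter transcripts are then measured as fluorescence following RT-PCR and capillary separation, and gain- or loss-of-signal is fitted relative to DMSO.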

Assay [8] in a line: ATG_BRE_CIS: Attagene CIS-FACTORIAL HepG2 Assay for human Bone Morphogenetic Protein (BMP) Response Element (BRE) (AID 2282933). Particulars: HepG2 BMP response element reporter, Attagene transcription factor profiling; actives raise or lower the signal. The procedure, abridged: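 Gain- or loss-of-signal was derived by bidirectional fitting against DMSO controls. The signal came from reporter mRNA, measured by RT-PCR and capillary electrophoresis, in HepG2 cells transiently carrying multiple reporter units and dosed for 24 h.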

In assay [9] the target is Retinoic acid receptor alpha (Homo sapiens) (UniProt P10276). Kind of assay: ATG_DR5_RAR_CIS: Attagene CIS-FACTORIAL HepG2 Assay for human Retinoic Acid Receptor Alpha (RARE), DR5 submotif (AID 2282934). Conditions: HepG2 Attagene cis-factorial RARE DR5 reporter, mRNA; actives raise or lower the signal. The essentials:
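HepG2, transient cis-reporter transfection, 24 h exposure. mRNA readout: RT-PCR, FAM label, HpaI cut, capillary electrophoresis. DMSO baseline, gain/loss fitting.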

A short description of assay [10]: ATG_E_Box_CIS: Attagene CIS-FACTORIAL HepG2 Assay for human Enhancer Box (E-box) (AID 2282936). Conditions: HepG2 E-box cis-reporter transcription, actives raise or lower the signal. The procedure, abridged:
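Fluorescent reporter fragments separated by capillary electrophoresis gave the signal; mRNA came from HepG2 cells transfected with cis-element reporters and treated 24 h. Curves fitted bidirectionally relative to DMSO controls.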

Assay [11] is described as follows: ATG_M_61_CIS: Attagene CIS-FACTORIAL HepG2 Assay for M61 Transcription Factor (Internal Marker) (AID 2282937). Particulars: HepG2 Attagene CIS-FACTORIAL M61 internal marker reporter; actives raise or lower the signal. The essentials: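 Endogenous transcription factor activity in HepG2 is read through transiently transfected cis-element reporter units. After 24 h dosing, RNA undergoes reverse transcription, PCR and primer extension with 6-FAM before capillary electrophoresis; DMSO-referenced bidirectional fit.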

Assay [12] in a line: ATG_EGR_CIS: Attagene CIS-FACTORIAL HepG2 Assay for human Early Growth Response 1 (EGR1) (AID 2282938). Particulars: HepG2 Attagene CIS-FACTORIAL EGR reporter mRNA; actives raise or lower the signal. The essentials:
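Activity is taken as induction or loss of reporter mRNA versus DMSO, fitted bidirectionally. Transcripts from cis-regulated reporter units in transiently transfected HepG2 were measured after 24 h by RT-PCR with capillary electrophoresis.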

Assay [13] can be described thus: ATG_M_19_CIS: Attagene CIS-FACTORIAL HepG2 Assay for M19 Transcription Factor (Internal Marker) (AID 2282939). Conditions: HepG2 Attagene CIS-FACTORIAL M19 internal marker reporter; actives raise or lower the signal. The essentials: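 Following a 24 h exposure, RNA from transfected HepG2 cells was reverse-transcribed, PCR-amplified with reporter-specific primers, end-labelled with 6-FAM and HpaI-digested before capillary separation. Values represent gain or loss versus DMSO.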

Assay [14] can be described thus: ATG_Ets_CIS: Attagene CIS-FACTORIAL HepG2 Assay for human Erythroblast Transformation Specific (ETS) (AID 2282941). Conditions: HepG2 ETS cis-reporter transcription, actives raise or lower the signal. The essentials:
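Cis-regulated reporter mRNA induction in HepG2 (transient transfection), 24 h exposure, RT-PCR plus capillary electrophoresis detection; DMSO serves as negative control and baseline.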

Assay [15] deals with Hepatocyte nuclear factor 3-beta (Homo sapiens) (UniProt Q9Y261). Put plainly: ATG_FoxA2_CIS: Attagene CIS-FACTORIAL HepG2 Assay for human Forkhead box A2 (FOXA2) (AID 2282942). Particulars: HepG2 cis-reporter transcription factor activity, 24 h; actives raise or lower the signal. The procedure, abridged:
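Reporter transcript induction is measured by fluorescence after capillary electrophoresis of RT-PCR products from HepG2 cells exposed 24 h. Cis-regulated reporter units report endogenous factor activity; curves fitted both directions against DMSO.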

A short description of assay [16]: ATG_FoxO_CIS: Attagene CIS-FACTORIAL HepG2 Assay for human Forkhead box O (FoxO) (AID 2282943). Particulars: HepG2 Attagene cis-reporter, FoxO element, mRNA; actives raise or lower the signal. The essentials:
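Human hepatoma HepG2 cells carry transiently introduced reporter transcription units controlled by cis promoter elements. Chemical treatment lasted 24 h, and mRNA signal was compared with DMSO.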

Assay [17] can be described thus: ATG_GATA_CIS: Attagene CIS-FACTORIAL HepG2 Assay for human GATA Binding Protein (AID 2282944). Conditions: HepG2 GATA cis-element reporter, Attagene multiplex mRNA; actives raise or lower the signal. The procedure, abridged:
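DMSO serves as negative control and baseline for bidirectional fitting of reporter mRNA changes. HepG2 cells bearing transiently transfected cis-promoter reporters were exposed 24 h; transcripts detected via RT-PCR and capillary electrophoresis.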

Assay [18] can be described thus: ATG_GLI_CIS: Attagene CIS-FACTORIAL HepG2 Assay for human Zinc Finger Protein GLI1 (AID 2282945). Conditions: HepG2, Attagene cis-factorial reporter mRNA, GLI element; actives raise or lower the signal. The procedure, abridged: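 Bidirectional curve fits relative to DMSO, using reporter mRNA levels from RT-PCR plus capillary electrophoresis. Cells were HepG2 transiently carrying cis-regulated reporter constructs, harvested 24 h after dosing.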

Assay [19] concerns the target Bile acid receptor (Homo sapiens) (UniProt Q96RI1). Put plainly: ATG_IR1_CIS: Attagene CIS-FACTORIAL HepG2 Assay for human Nuclear Receptor Subfamily 1 Group H Member 4 (NR1H4), IR1 submotif (AID 2282946). Particulars: IR1 reporter transcription, actives raise or lower the signal. The procedure, abridged:
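HepG2 cells transiently transfected with multiplexed cis-element reporter units read endogenous transcription factor activity. After 24 h compound exposure, reporter mRNA was quantified by RT-PCR, fluorescent labelling, HpaI digestion and capillary electrophoresis; bidirectional fitting versus DMSO baseline.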

Assay [20] has as its target Transcription factor E2F1 (Homo sapiens) (UniProt Q01094). Kind of assay: ATG_E2F_CIS: Attagene CIS-FACTORIAL HepG2 Assay for human E2F Transcription Factor 1 (AID 2282935). Conditions: HepG2 Attagene cis-reporter, E2F reporter RNA transcripts; actives raise or lower the signal. The procedure, abridged:
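Fluorescent RT-PCR products, digested with HpaI for 2 h at 37 C, are separated by capillary electrophoresis. Source RNA comes from transfected HepG2 cultures treated for 24 h.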

Sequence of Transcription factor E2F1 (Homo sapiens) (Q01094 whole entry, looked up): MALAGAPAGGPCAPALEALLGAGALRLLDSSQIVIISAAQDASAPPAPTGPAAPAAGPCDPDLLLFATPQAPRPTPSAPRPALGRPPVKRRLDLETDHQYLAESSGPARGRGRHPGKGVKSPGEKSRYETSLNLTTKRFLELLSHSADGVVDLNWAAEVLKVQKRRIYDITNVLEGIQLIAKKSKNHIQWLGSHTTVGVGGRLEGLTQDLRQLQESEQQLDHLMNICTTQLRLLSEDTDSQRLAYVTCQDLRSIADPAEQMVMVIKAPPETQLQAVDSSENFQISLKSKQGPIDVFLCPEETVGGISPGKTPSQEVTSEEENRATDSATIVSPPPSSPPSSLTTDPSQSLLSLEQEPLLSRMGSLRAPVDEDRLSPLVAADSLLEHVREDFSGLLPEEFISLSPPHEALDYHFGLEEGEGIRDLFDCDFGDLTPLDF
Sequence of Retinoic acid receptor alpha (Homo sapiens) (P10276 whole entry, looked up): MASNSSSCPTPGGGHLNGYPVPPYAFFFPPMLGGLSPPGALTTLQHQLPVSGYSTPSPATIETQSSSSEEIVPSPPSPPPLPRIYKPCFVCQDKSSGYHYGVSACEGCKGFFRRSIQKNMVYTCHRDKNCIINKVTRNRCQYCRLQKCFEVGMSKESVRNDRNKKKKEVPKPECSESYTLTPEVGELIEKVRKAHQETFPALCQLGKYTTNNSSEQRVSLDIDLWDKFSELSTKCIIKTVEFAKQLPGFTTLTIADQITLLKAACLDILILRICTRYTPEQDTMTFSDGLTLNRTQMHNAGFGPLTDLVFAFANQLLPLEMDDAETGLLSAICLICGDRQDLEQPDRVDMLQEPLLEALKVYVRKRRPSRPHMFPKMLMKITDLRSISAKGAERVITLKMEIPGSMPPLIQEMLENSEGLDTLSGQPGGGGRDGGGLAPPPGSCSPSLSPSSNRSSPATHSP
Sequence of Bile acid receptor (Homo sapiens) (Q96RI1 whole entry, looked up): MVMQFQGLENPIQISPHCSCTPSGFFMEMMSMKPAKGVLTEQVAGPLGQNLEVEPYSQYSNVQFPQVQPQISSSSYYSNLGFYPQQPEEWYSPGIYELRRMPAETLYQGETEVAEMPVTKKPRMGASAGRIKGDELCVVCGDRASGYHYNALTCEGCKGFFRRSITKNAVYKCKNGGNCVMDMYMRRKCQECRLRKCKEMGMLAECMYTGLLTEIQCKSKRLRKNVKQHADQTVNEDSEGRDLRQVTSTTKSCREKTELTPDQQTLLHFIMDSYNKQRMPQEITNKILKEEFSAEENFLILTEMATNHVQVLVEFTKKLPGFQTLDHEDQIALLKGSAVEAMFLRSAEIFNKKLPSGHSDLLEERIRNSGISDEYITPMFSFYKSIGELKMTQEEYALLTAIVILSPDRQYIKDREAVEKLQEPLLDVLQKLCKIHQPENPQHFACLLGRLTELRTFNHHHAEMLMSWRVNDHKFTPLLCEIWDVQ
Sequence of Aryl hydrocarbon receptor (Homo sapiens) (P35869 whole entry, looked up): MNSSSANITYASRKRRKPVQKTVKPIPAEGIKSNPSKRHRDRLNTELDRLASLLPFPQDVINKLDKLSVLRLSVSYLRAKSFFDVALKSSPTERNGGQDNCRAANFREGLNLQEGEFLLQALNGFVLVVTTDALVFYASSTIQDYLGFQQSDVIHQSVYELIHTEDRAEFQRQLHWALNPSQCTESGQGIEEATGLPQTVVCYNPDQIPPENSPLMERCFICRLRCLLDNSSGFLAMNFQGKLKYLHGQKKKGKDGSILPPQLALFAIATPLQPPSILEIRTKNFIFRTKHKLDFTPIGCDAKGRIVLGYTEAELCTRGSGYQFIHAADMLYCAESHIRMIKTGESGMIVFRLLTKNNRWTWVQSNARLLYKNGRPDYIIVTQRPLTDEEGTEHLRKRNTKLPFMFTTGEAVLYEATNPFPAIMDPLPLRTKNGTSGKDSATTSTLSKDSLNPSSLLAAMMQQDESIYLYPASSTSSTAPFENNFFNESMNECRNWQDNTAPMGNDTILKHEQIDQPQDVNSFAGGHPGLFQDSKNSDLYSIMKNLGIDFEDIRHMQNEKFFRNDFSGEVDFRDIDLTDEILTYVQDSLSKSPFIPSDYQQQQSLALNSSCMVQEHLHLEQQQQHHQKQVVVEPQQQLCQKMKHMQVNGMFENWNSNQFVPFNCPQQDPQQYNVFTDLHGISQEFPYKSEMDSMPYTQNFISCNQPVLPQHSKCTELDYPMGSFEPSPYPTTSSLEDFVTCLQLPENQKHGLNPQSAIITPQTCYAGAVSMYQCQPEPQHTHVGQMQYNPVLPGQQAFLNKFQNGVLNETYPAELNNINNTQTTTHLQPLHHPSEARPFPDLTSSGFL
Sequence of CCAAT/enhancer-binding protein beta (Homo sapiens) (P17676 whole entry, looked up): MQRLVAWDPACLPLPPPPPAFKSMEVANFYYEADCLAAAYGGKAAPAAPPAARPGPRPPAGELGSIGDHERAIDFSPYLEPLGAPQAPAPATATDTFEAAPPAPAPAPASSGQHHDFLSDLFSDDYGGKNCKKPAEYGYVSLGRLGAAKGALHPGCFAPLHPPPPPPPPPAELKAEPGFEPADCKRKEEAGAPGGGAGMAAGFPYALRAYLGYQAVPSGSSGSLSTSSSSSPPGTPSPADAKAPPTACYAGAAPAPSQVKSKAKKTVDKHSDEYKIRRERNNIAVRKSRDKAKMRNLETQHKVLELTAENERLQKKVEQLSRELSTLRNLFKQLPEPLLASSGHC
Sequence of Hepatocyte nuclear factor 3-beta (Homo sapiens) (Q9Y261 whole entry, looked up): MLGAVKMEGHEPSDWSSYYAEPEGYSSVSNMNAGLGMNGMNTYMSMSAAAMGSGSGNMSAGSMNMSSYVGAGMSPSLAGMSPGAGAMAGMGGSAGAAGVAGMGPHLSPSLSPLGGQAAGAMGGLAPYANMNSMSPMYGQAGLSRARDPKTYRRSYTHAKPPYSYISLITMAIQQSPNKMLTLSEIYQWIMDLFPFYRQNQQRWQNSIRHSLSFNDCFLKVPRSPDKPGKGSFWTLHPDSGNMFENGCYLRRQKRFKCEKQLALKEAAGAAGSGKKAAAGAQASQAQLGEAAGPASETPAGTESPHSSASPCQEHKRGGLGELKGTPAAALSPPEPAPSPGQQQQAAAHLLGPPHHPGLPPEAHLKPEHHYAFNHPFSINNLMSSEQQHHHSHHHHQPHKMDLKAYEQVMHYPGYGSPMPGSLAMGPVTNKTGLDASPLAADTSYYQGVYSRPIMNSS

In general, AC50 refers to the concentration giving half of the maximal activity seen. As for `Cc1ccc(S(=O)(=O)Oc2ccc(N=Nc3ccc(-c4ccc(N=Nc5c(O)ccc6cc(S(=O)(=O)O)cc(S(=O)(=O)O)c56)c(C)c4)cc3C)cc2)cc1`, the outcome in assay [1], in assay [2], in [3], in assay [4], in [6] and in assay [7] was inactive. For the same compound, the result in assay [9], in assay [10], in [11], in assay [12], in assay [13] and in [14] was inactive. The outcome in [15], in [16], in [17], in [18] and in assay [19] was inactive. The figures for the AC50 in assay [5] and in assay [8] were 30.1 µM (active) and 7.56 µM (active), respectively.
As for `CCCCCCCCCCCCS(=O)(=O)Cl`, the call in [1], in assay [2], in assay [3], in assay [4], in assay [5] and in assay [6] was inactive. Moreover, the compound was called inactive in [7], in assay [8], in assay [20], in assay [10], in assay [11] and in [12]. The compound was called inactive in assay [14], in assay [15], in assay [16], in [17], in assay [18] and in assay [19].
On to `CC(C)(C)c1ccc(C(=O)O)cc1`, for which the call in [1], in assay [2], in [3], in assay [4], in assay [5] and in [6] was inactive. Moreover, the outcome in [7], in assay [8], in [9], in [10], in [11] and in assay [12] was inactive. For the same compound, the outcome in [13], in [14], in assay [15], in assay [16], in assay [17] and in assay [18] was inactive. For the same compound, the compound was classed as inactive in assay [19].
Turning to `CCCCCCC(O)CCCCCCCCCCC(=O)O` (centres undefined), the compound was classed as inactive in assay [1], in [2], in assay [3], in assay [4], in assay [6] and in assay [7]. Further, the compound was classed as inactive in assay [8], in assay [9], in assay [20], in assay [10], in assay [11] and in assay [12]. The compound was classed as inactive in [14], in assay [15], in assay [16], in [17], in [18] and in assay [19].
Turning to `CCCCCCC(CO)CCCC` (centres undefined), the result in [1], in assay [2], in [3], in assay [4], in assay [6] and in assay [7] was inactive. Further, the compound was called inactive in assay [8], in [9], in [20], in [10], in [14] and in assay [15]. Besides, the call in assay [16], in assay [17] and in assay [18] was inactive.
`CCO/C=C1\N=C(c2ccccc2)OC1=O`: the call in [1], in assay [2], in assay [3], in assay [4], in [6] and in assay [7] was inactive. Besides, the result in [8], in [9], in assay [20], in assay [10], in assay [11] and in assay [12] was inactive. For the same compound, the compound was classed as inactive in assay [13], in assay [14], in assay [16], in [17] and in assay [18].
Take `COC(=O)C=C(C)CCC=C(C)C`: the call in [1], in [2], in [3], in assay [4], in [5] and in assay [6] was inactive. Besides, the result in assay [8], in assay [9], in [10], in [11], in assay [12] and in assay [13] was inactive. Further, the compound was classed as inactive in [14], in assay [15], in assay [16], in [17] and in assay [18].
Regarding `O=C(Nc1ccc([N+](=O)[O-])cc1)Nc1ccc([N+](=O)[O-])cc1` (tested in a mixture with another compound), the outcome in assay [1], in assay [2], in assay [3], in assay [4], in assay [6] and in assay [7] was inactive. The outcome in [8], in assay [9], in assay [20], in [10], in assay [11] and in [12] was inactive. Further, the compound was classed as inactive in [16], in assay [17], in [18] and in assay [19].
